# Measured values published in publication PMC7826789 (International Journal of Molecular Sciences, 2021).
# Tested on: BUB1
# Details: Compound Concentration (nM):1000
# 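Also: KINOMEscan scanMAX binding as percent activity remaining versus control; lower means stronger binding.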
row,SMILES,Percent Control [%]
1,O=C(Nc1n[nH]c2nc(-c3ccc(O)cc3)c(Br)cc12)C1CC1 [SB-725317],94
2,COc1cccc(-c2c[nH]c3c(N/N=C/c4ccncc4)ncnc23)c1 [GW814408X],50
3,Cl.O=C(O[C@H]1CN[C@H](C#Cc2cc3ncnc(Nc4ccc5c(cnn5Cc5ccccc5)c4)c3s2)C1)N1CCOCC1 [GSK200398A],45
4,CCS(=O)(=O)c1ccc(OC)c(Nc2ncc(-c3cccc(OC)c3)o2)c1 [GW580509X],95
5,COc1ccc2cc(-c3c(-c4ccncc4)nc(-c4ccc(S(C)(=O)=O)cc4C)n3C)ccc2c1 [SB-633825],33
6,COc1ccc(COc2ccc(Cc3cnc(N)nc3N)cc2OC)cc1 [GW632580X],100
7,C[C@@H](Oc1cc(-n2cnc3ccc(OC4CCN(C)CC4)cc32)sc1C(N)=O)c1ccccc1Cl [GSK579289A],88
8,CCS(=O)(=O)c1ccc(OC)c(Nc2ncc(-c3cccc(F)c3)o2)c1 [GW621970X],100
9,COc1cc(N2CCN(C(C)C)CC2)ccc1Nc1nc(Nc2ccc(F)cc2C(=O)NC[C@@H](O)CO)c2cc[nH]c2n1 [GSK1392956A],88
10,COc1cc2ncn(-c3cc(O[C@H](C)c4ccccc4Cl)c(C(N)=O)s3)c2cc1OC [GSK237701A],56
11,Cl.O=C(Nc1ccc(Oc2ccc3[nH]c(NC(=O)c4ccccc4)nc3c2)cc1)Nc1cc(C(F)(F)F)ccc1F [GW709042A],92
12,COc1cc(C)c(N(C)C(=O)CN(C)C)cc1Nc1nc(Nc2cccc(F)c2C(N)=O)c2cc[nH]c2n1 [GSK2219385],90
